# For some of these results: Potency and affinity values are given separately. Activity calls are given as the source filed them.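 How the source made its calls, unless noted: active means fitted half-maximal concentration within the tested range, moderate curve steepness, significant signal drop, and little compound fluorescence or bead-linkage interference; inactive means the rest.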
# Legend:
# [1] = biological target: Cell division control protein 42 homolog (Homo sapiens) (UniProt P60953); experiment: inhibition of fluorescent GTP binding to constitutively active Cdc42 – biochemical, multiplex bead flow cytometry, Bodipy-FL-GTP, dose response (AID 1333;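 active means fitted half-maximal concentration within the tested dose range, moderate curve steepness, a statistically real signal drop, and little compound fluorescence or tag-binding interference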)
# Sequence of Cell division control protein 42 homolog (Homo sapiens) (P60953 whole entry, looked up): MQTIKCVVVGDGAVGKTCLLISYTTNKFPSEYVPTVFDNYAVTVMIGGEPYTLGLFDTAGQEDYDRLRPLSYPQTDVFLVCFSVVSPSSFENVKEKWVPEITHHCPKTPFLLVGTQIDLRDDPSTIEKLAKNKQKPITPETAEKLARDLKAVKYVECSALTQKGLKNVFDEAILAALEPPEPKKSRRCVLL
# [2] = biological target: Cell division control protein 42 homolog (Homo sapiens) (UniProt P60953); experiment: inhibition of fluorescent GTP binding to wildtype Cdc42 – biochemical, multiplex bead flow cytometry, Bodipy-FL-GTP, dose response (AID 1334); conditions: bead-based flow cytometry, Bodipy-FL-GTP binding to GST-Cdc42; at 100 µM (top of the series)
# [3] = system: Ras-related protein Rab-7a (dog), GTP binding; experiment: blockers of fluorescent GTP binding to Rab7 – biochemical, wildtype, multiplex bead flow cytometry, dose response (AID 1336; call rule not given here)
# [4] = biological target: Ras-related C3 botulinum toxin substrate 1 (Homo sapiens) (UniProt P63000); experiment: inhibition of wildtype Rac1 nucleotide loading – biochemical, multiplex bead flow cytometry, dose response (AID 1340;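 active means dose curve with midpoint inside tested range, moderate steepness, plateau gap beyond fit error, low compound glow and bead-link interference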); conditions: GST-Rac1 beads, Bodipy-FL-GTP binding; at 100 µM (top of the series)
# [5] = biological target: GTPase HRas (Homo sapiens) (UniProt P01112); experiment: blockade of GTP loading onto mutant Ras – biochemical, activated mutant, multiplex bead flow cytometry, dose response (AID 1341;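 active means dose-response curve with midpoint inside the tested range, moderate steepness, significant amplitude and little compound fluorescence or bead-attachment interference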;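 further: GST-tagged constitutively activated Ras mutant immobilized on beads and multiplexed with other GTPases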)
# [6] = hit retest on RPL19A-GFP reporter strain – cell-based, S. cerevisiae, flow cytometry, cherry picks, mother/daughter gates, confirmation (AID 2270;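 active means GFP response below 50% of the DMSO control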); conditions: 3 h, at 10 µM, stronger effect = lower value, 100 = same GFP as DMSO wells
# [7] = yeast TOR pathway reporter LAP4-GFP change – cell-based, cherry picks, flow cytometry, mother/daughter gates, confirmation (AID 2271;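 active means GFP response above 150% of the DMSO control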;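 further: ratio of sample to DMSO plate mean so 100% equals DMSO level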); conditions: S. cerevisiae LAP4-GFP strain, 3 h, at 10 µM, stronger effect = higher value
# [8] = TOR pathway reporter MEP2-GFP, retest of hits – S. cerevisiae, flow cytometry GFP, cherry picks, confirmation (AID 2272;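 active means GFP response above 150% of the DMSO control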;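 further: ratio of well signal to plate DMSO mean so 100% equals DMSO level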); conditions: S. cerevisiae MEP2-GFP strain, 3 h, at 10 µM, stronger effect = higher value
# [9] = yeast AGP1-GFP fluorescence change, single-dose – cell-based, flow cytometry, S. cerevisiae, cherry picks, confirmation (AID 2273;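 active means GFP response above 150% of the DMSO level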;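 further: median GFP channel fluorescence over the whole cell population gate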); conditions: S. cerevisiae AGP1-GFP strain, 3 h, at 10 µM
# [10] = TOR pathway CIT2 reporter hit retest – S. cerevisiae, GFP fusion, cherry picks, mother/daughter gates, confirmation (AID 2274;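 active means GFP response above 150% of the DMSO level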); conditions: S. cerevisiae CIT2-GFP strain, flow cytometry, 3 h, at 10 µM, stronger effect = higher value
# [11] = measured here: daughter cell gate
# [12] = measured here: mother cell gate
smiles,measurement,setting,value
CCN(CC)c1ccc(/C=N/c2sc3c(c2C#N)C2CCN3CC2)c(O)c1,outcome,[1],inactive
same,"fluorescence, percent of control (lower = inhibition)",[2],91.1%
same,outcome,[3],inactive
same,"GTP binding signal, raw median fluorescence (lower = inhibition) (MCF (arbitrary fluorescence units))",[4],248
same,outcome,[5],inactive
COc1ccc(-c2cc(=NCCCCCC(=O)O)c3cc(C)ccc3o2)cc1,outcome,[1],inactive
same,"fluorescence, percent of control (lower = inhibition)",[2],34.9%
same,outcome,[3],inactive
same,"GTP binding signal, raw median fluorescence (lower = inhibition) (MCF (arbitrary fluorescence units))",[4],132
same,outcome,[5],inactive
CN1C(=O)N(C)C(=O)C2(Cc3c(ccc4ccccc34)N(C)C2)C1=O,outcome,[1],inactive
same,"fluorescence, percent of control (lower = inhibition)",[2],34.8%
same,outcome,[3],inactive
same,"GTP binding signal, raw median fluorescence (lower = inhibition) (MCF (arbitrary fluorescence units))",[4],230
same,outcome,[5],inactive
Cc1cc(C)cc(N2C(=O)NC(=O)/C(=C\C=C\c3ccco3)C2=O)c1,outcome,[1],inactive
same,"fluorescence, percent of control (lower = inhibition)",[2],32.8%
same,outcome,[3],inactive
same,"GTP binding signal, raw median fluorescence (lower = inhibition) (MCF (arbitrary fluorescence units))",[4],206
same,outcome,[5],inactive
O=C1NC(=S)N(Cc2ccco2)C(=O)/C1=C\c1cccs1,outcome,[1],inactive
same,"fluorescence, percent of control (lower = inhibition)",[2],54.7%
same,outcome,[3],inactive
same,"GTP binding signal, raw median fluorescence (lower = inhibition) (MCF (arbitrary fluorescence units))",[4],167
same,outcome,[5],inactive
Cc1sc(-n2c(C)cc(C=C3C(=O)NC(=O)NC3=O)c2C)c(C#N)c1C,outcome,[1],inactive
same,"fluorescence, percent of control (lower = inhibition)",[2],27.5%
same,"GTP binding signal, raw median fluorescence (lower = inhibition) (MCF (arbitrary fluorescence units))",[4],199
same,outcome,[5],inactive
O=C1CN=C(c2ccccc2F)c2cc(Cl)ccc2N1,GFP response vs DMSO,[6],99.3% (inactive)
same,GFP response vs DMSO,[6]; [11],99%
same,GFP response vs DMSO,[6]; [12],99.1%
same,GFP response relative to DMSO,[7],97.4% (inactive)
same,GFP response relative to DMSO,[7]; measured here: daughter cell gate response,98.7%
same,GFP response relative to DMSO,[7]; measured here: mother cell gate response,98.3%
same,GFP response vs DMSO,[8],100% (inactive)
same,"GFP response, % of DMSO",[9],98% (inactive)
same,"GFP response, % of DMSO",[10],107% (inactive)
same,"GFP response, % of DMSO",[10]; [11],105%
same,"GFP response, % of DMSO",[10]; [12],111%

# From PubChem BioAssay
